Assay outcomes: PubChem BioAssay, National Center for Advancing Translational Sciences (NCATS)
Sampled rows, rich in hits. Any-hit rate of the full collection: about 19%.
DT40 TDP1 no CPT: qHTS for Inhibitors of human tyrosyl-DNA phosphodiesterase 1 (TDP1): qHTS in cells in absence of CPT | DT40 Tdp1-/- hTDP1 cells, no CPT, ATP luminescence, 48 h | Potency, µM (titrated, usually from 46.2 µM), actives largely listed as inhibitors | hit rate 15% among 420,000 | AID 686978, 2013; further: nearly all actives have a fitted effect of over 55% in size
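A cellular qHTS used chicken DT40 cells lacking endogenous Tdp1 but carrying stably transfected human TDP1. Compounds were applied without camptothecin, and cell growth kinetics were judged by ATP-dependent luminescence after ≥48 hr.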
IL1B secr inh: qHTS for Inhibitors of Inflammasome Signaling: IL-1-beta AlphaLISA Primary Screen. THP-1 LPS/ATP IL-1B secretion, AlphaLISA, 16 h; stronger effect = lower value. activity change, % at 57.5 µM. hit rate 4.7% among 360,000. AID 743279, 2014; in the data active means activity change below about -50%; inconclusive means mostly about -30% to -49%
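THP-1 cells pretreated 1 hr with compounds (up to 57.5 uM final), then stimulated with LPS (250 ng/mL final) plus ATP (1.25 mM final); secreted IL-1B measured by AlphaLISA after 16 hr, decreased signal indicating inhibition.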
HT1080NT lethal: qHTS for induction of synthetic lethality in tumor cells producing 2HG: qHTS for the HT-1080-NT fibrosarcoma cell line; hit rate 1.6% among 360,000; Potency, µM (doses to about 46.1 µM), hits mostly cytotoxic; HT-1080-NT fibrosarcoma viability, CellTiter-Glo ATP luminescence, 48 h; AID 686970, 2013;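 further: NT is the 2HG producing partner of a matched IDH1 knockdown line; nearly all actives have a fitted effect of over 55% in size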
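Toxicity toward the 2HG-producing NT line was scored as %Activity, normalised to DMSO and no-cell wells, from CellTiter-Glo luminescence after 48 hours' treatment.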
ELG1 DNA repair: qHTS screen for small molecules that inhibit ELG1-dependent DNA repair in human embryonic kidney (HEK293T) cells expressing luciferase-tagged ELG1 | HEK293T ELG1-luciferase reporter, luminescence, 16 h; DNA damage induced by 5-fluorouridine | Potency, µM (titrated, usually from 46.1 µM), most hits filed as inhibitors | hit rate 2.3% among 330,000 | AID 504467, 2011; further: nearly all actives have a fitted effect of over 55% in size
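Overnight (16 hr) co-exposure of 2,000 cells/well to 5-fluorouridine and compound at 37 °C preceded detection. Luciferase was quantified via ONE-Glo luminescence; loss of signal denotes inhibition.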
TDP1 cell CPT: qHTS for Inhibitors of human tyrosyl-DNA phosphodiesterase 1 (TDP1): qHTS in cells in presence of CPT; hit rate 12% among 420,000; chicken DT40 Tdp1-/-;hTDP1 cells + 20 nM CPT, ATP luminescence, 48 h; Potency, µM (titrated, usually from 46.2 µM), usual class: inhibitors; further: nearly all actives have a fitted effect of over 55% in size
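Chicken DT40 Tdp1-/- cells complemented with human TDP1, 400 cells/well, exposed to compounds plus 20 nM camptothecin for at least 48 h at 37 C; viability read as ATP content by CellTiter-Glo luminescence.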
HT1080 IDH1KD tx: qHTS for induction of synthetic lethality in tumor cells producing 2HG: qHTS for the HT-1080-IDH1KD cell line. HT-1080 IDH1 knockdown viability, ATP luminescence, 48 h. Potency, µM (titrated, usually from 46.1 µM), hits mostly cytotoxic. hit rate 2% among 360,000. AID 686971, 2013
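Assay cells: HT-1080 with IDH1 knockdown, 750 per well, RPMI/5% FBS. Exposure: 48 h at 37 °C following 2 h pre-incubation. Read: CellTiter-Glo luminescence; fitted concentration-response, curve class assigned.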
Numbers stand for hits; . = inactive; ? = inconclusive; / = no result given; [ ] = another dose, or the depositor's remark. Unless noted, the call rests on the fitted dose curve; in most records, active means well fitted curve in the direction sought with a large enough effect; inconclusive means small, poorly fitted or top-dose-only effect, or another doubt; inactive means no such curve, though single readings can be large; an effect the other way counts as inactive or inconclusive.

SMILES | DT40 TDP1 no CPT | IL1B secr inh | HT1080NT lethal | ELG1 DNA repair | TDP1 cell CPT | HT1080 IDH1KD tx
COC(=O)C1=C(C)N(Cc2ccco2)C(=O)/C1=C\c1ccc([N+](=O)[O-])cc1 | ? | -102 | ? | . | 16µM | ?
O=C(CSc1ccc([N+](=O)[O-])cn1)Nc1cc(C(F)(F)F)ccc1N1CCOCC1 | ? | . | . | . | ? | .
CC(C)(C)C(=O)N1CCN(c2ccc(NC(=O)c3ccc([N+](=O)[O-])o3)cc2)CC1 | 6.5µM | -96 | 4.1µM | ? | 2.6µM | 5.2µM
O=c1[nH]c(-c2ccccc2)nc2sc(-c3ccccc3)cc12 | 6.5µM | . | . | ? | 10µM | .
Cc1nc(CN2C(=O)C3(CCC3)ON=C2c2cccc(Cl)c2)cs1 | ? | . | . | / | ? | .
O=C(NC1CCCCC1)C1CCC(=O)N(Cc2cccc(C(F)(F)F)c2)C1 (centres undefined) | . | . | . | . | . | .
CC(C)S(=O)(=O)c1oc(-c2cccs2)nc1S(=O)(=O)c1ccc(F)cc1 | 0.46µM | / | / | / | 0.65µM | /
CC(=O)Nc1cc(C(C)C)c(O)c(C(C)C)c1 | . | . | . | . | . | .
COc1cc(NC(=O)c2noc3c2CC(C(C)(C)C)CC3)cc(OC)c1OC (centres undefined) | 16µM | / | / | / | 21µM | /
CCOc1ccc(N2CC(O)Cn3c2nc2c3c(=O)n(CCCc3ccccc3)c(=O)n2C)cc1 (centres undefined) | ? | . | . | ? | ? | .
CCCCCCCC(=O)NNC(=O)c1c(O)c2ccccc2n(CCC)c1=O | 23.1µM | . | . | . | ? | .
Cc1c(C)n(Cc2ccccc2)c2ccc(C(=O)O)cc12 | . | / | . | / | . | .
CN(C)c1ccc(-c2cncnc2NCCN2CCOCC2)cc1 | 1.16µM | / | / | / | 0.92µM | /
COc1ccccc1-c1cc2nc(C)c(CCC(=O)NC(C)CCc3ccco3)c(C)n2n1 (centres undefined) | 21µM | . | . | ? | 23µM | .
COc1ccc(CN(C)C(=O)Cn2cnc(C(=O)Nc3ccc(C)c(C)c3)n2)cc1OC | ? | . | . | . | 18µM | .
CCCN(C(=O)c1c(C)oc2ncnc(N3CCOCC3)c12)c1ccc(Cl)c(Cl)c1 | . | / | / | / | . | /
COc1ccc(Cl)cc1NC(=O)C(=O)NCc1ccncc1 | . | -52.2 | . | . | . | .
CN(CCO)C(=O)c1cn(C2CCN(Cc3ccc4ccccc4c3)CC2)nn1 | . | / | / | / | .[9.04 µM] | /
COc1ccccc1OC(C)C(=O)N(Cc1ccco1)C1CCS(=O)(=O)C1 (centres undefined) | . | . | . | . | . | .
Cn1c(=O)c(=O)n(C)c2cc([N+](=O)[O-])c([N+](=O)[O-])cc21 | 18.4µM | -101.4 | ? | ? | 14.6µM | ?
CCCNC(=O)c1cn(CC)c2cc(N3CCN(C(=O)c4ccco4)CC3)c(F)cc2c1=O | 21µM | . | . | 13µM | ? | .
O=C(NNc1nc(-c2ccc(Cl)cc2)cs1)c1ccco1 | 10.3µM | . | . | ? | 18.4µM | ?
Cc1ccnc2nc(C(=O)Nc3nnc(-c4ccc(Cl)cc4)o3)nn12 | . | . | . | . | . | .
CCOC(=O)c1c(C)[nH]c2c1cc(O)c1ccccc12 | ? | . | ? | . | ? | ?
CC(=O)N1c2ccc(S(=O)(=O)N3CCC(C(=O)N4CCCCC4)CC3)cc2CC1C (centres undefined) | ? | . | . | . | ? | .
SMILES | DT40 TDP1 no CPT | IL1B secr inh | HT1080NT lethal | ELG1 DNA repair | TDP1 cell CPT | HT1080 IDH1KD tx
CCOC(=O)c1c(SCCN2CCCCC2)n(-c2ccccc2)c(=S)n(-c2ccccc2)c1=O | 4.11µM | . | . | / | 2.91µM | .
CN(C)CCn1cnc2c(c1=N)C(c1ccccc1)c1ccc3ccccc3c1O2 (centres undefined) | ? | -57.2 | . | ? | 18.4µM | .
CCn1c(SCc2nc3scc(-c4ccccc4)c3c(=O)[nH]2)nnc1-c1cccs1 | 21µM | . | ? | ? | 21µM | ?
O=C(CC1C(=O)NCCN1CC1CCCCC1)NCc1cc(F)ccc1F (centres undefined) | ? | . | . | . | 23µM | .
O=C(CN1CCN(C(=O)C2CCN(C(=O)/C=C/c3ccccc3)CC2)CC1)Nc1ccccc1Cl | 18.4µM | . | . | . | ? | .
Cc1cc(Nc2ccc(F)cc2)nc(N)n1 | . | . | . | . | . | .
CCCNC(=O)C1(C)CCCN(Cc2ccc(-c3ccccc3)o2)C1 (centres undefined) | 21µM | . | . | / | 23µM | ?
Cc1cc(C)nc(NC(=O)/C=C/c2cccs2)c1 | . | ? | . | ? | . | .
Cc1cc(C)n(-c2nnc(Nc3ccc(C)c(C)c3)c3ccccc23)n1 | . | / | / | / | ? | /
COc1ccc(C2=CCCCCC2)cc1OC | 11.6µM | . | . | / | ? | .
COCCNC(=O)c1cccc2c(-c3ccnn3C)coc12 | ? | . | . | / | ? | .
O=C(Nc1cccc(C(F)(F)F)c1)c1cc2c(s1)-c1ccccc1OC2 | . | . | ? | . | . | .
COc1ccccc1CN(Cc1cc2cc3c(cc2[nH]c1=O)OCCO3)Cc1nnnn1Cc1ccco1 | ? | . | . | 20.6µM | 25.9µM | .
COc1cccc(NC(=O)CN(C)C(=O)CC2CCCCC2)c1 | . | . | . | . | . | .
O=C(Nc1ccc2nc(-c3ccco3)[nH]c2c1)c1cccs1 | ? | . | . | ? | 21µM | .
Cc1ccc(CN2CCC(CNC(=O)c3cc4ccc5cccnc5c4[nH]3)CC2)cc1 | 16.4µM | / | / | / | 16.4µM | /
N#C/C(=C1\SCC(c2ccccc2Cl)S1)n1ccnc1 (centres undefined) | 23.7µM | / | / | / | ? | /
O=C(N/N=C/c1ccccn1)c1cc(-c2ccncc2)nc2ccccc12 | ? | . | . | ? | ? | .
COC(=O)c1ccc([C@H]2Nc3ccc(S(=O)(=O)Nc4cccc(C)c4)cc3[C@H]3C=CC[C@H]32)cc1 | 1.2µM | / | / | / | 1.8µM | /
Cc1ccc(C)n1-n1c(C)nc2sc(-c3ccccc3)cc2c1=O | 15µM | . | . | ? | 18µM | .
O=C(c1cc2cc(Cl)ccc2o1)N1CCCC1 | . | . | . | ? | . | .
CC(=O)NC12CC3CC(C1)CC(C(=O)N(C)Cc1cccc(Cl)c1Cl)(C3)C2 | . | . | . | . | ? | .
CC12CCC(=O)C=C1CCC1C2C(O)CC2(C)C1CCC2(O)C(=O)COC(=O)COCC(=O)O (centres undefined) | . | -50 | ? | / | . | ?
CC(C)NC(=O)CSc1cn(CC(=O)N2CCCCCC2)c2ccccc12 | . | / | / | / | . | /
CCOc1ccc(N2C=Nc3ccc(OCC)cc3C2)cc1 | 18µM | -60 | . | . | 21µM | .
